Assay results: PubChem BioAssay AID1159580 (chemical genetic matrix, 2015)
Several values for one entry are separate records, joined by “and”; a condition that tells them apart may be missing. Identical values can stand only once. In all, about 5,500 compounds went through this assay and about 2,000 (36%) were called active. About 18% were inconclusive and are not listed. Cut-off read from the data, not from the text of the source: active = normalized growth mostly below about 0.91 (no sharp cut-off); inconclusive = no clear call, values can overlap the other calls; inactive = mostly above about 0.92. The list shows a part of the results.

Assay: chemical genetic growth profiling, strain panel (AID 1159580);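 note: tested at 20 µM; growth read once vehicle control cultures reached saturation at 30 °C; 1 = growth at the plate median or of vehicle wells; lower values mean less growth of the strain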
Conditions: S. cerevisiae deletion strains, growth OD

Measured: normalized growth

CC1(C)C(=O)C=C[C@@]2(C)C1C[C@@H](O)[C@]1(C)C2CC[C@@]2(C)[C@H](c3ccoc3)OC(=O)[C@H]3O[C@]321 (stereo partly specified)
inactive: locus YAL021C, strain ccr4, active compounds read low 0.988 | locus YAL026C, strain drs2, active compounds read low 0.996 | locus YAL030W, strain snc1, active compounds read low 0.995 | locus YBL061C, strain skt5, active compounds read low 1 | locus YBR009C, strain hhf1, active compounds read low 1 | locus YBR021W, strain FUR4, active compounds read low 1 | locus YBR023C, strain chs3, active compounds read low 1.01 | locus YBR171W, strain sec66, active compounds read low 0.998 | locus YBR229C, strain ROT2, active compounds read low 0.939 | locus YBR231C, strain swc5, active compounds read low 1.01 | locus YBR279W, strain paf1, active compounds read low 1 | locus YCL011C, strain gbp2, active compounds read low 1.01 | locus YCL016C, strain dcc1, active compounds read low 1 | locus YCL029C, strain bik1, active compounds read low 0.969 | locus YCL061C, strain MRC1, active compounds read low 0.998 | locus YCL069W, strain vba3, active compounds read low 0.998 | locus YCR088W, strain abp1, active compounds read low 0.999 | locus YDL005C, strain med2, active compounds read low 0.999 | locus YDL035C, strain GPR1, active compounds read low 0.956 | locus YDL040C, strain nat1, active compounds read low 1 | locus YDL074C, strain BRE1, active compounds read low 0.958 | locus YDL101C, strain DUN1, active compounds read low 0.98 | locus YDL185W, strain tfp1, active compounds read low 0.954 | locus YDL192W, strain arf1, active compounds read low 0.979 | locus YDR001C, strain nth1, active compounds read low 0.985 | locus YDR069C, strain doa4, active compounds read low 1.01 | locus YDR101C, strain arx1, active compounds read low 0.97 | locus YDR137W, strain rgp1, active compounds read low 0.985 | locus YDR159W, strain sac3, active compounds read low 1.01 | locus YDR162C, strain NBP2, active compounds read low 0.949 | locus YDR195W, strain ref2 0.986 | locus YDR297W, strain sur2, active compounds read low 1 | locus YDR318W, strain mcm21, active compounds read low 0.972 | locus YDR334W, strain swr1, active compounds read low 0.995 | locus YDR335W, strain msn5, active compounds read low 0.996 | locus YDR388W, active compounds read low 0.996 | locus YDR392W, strain spt3, active compounds read low 1.01 | locus YDR502C, strain sam2, active compounds read low 1 | locus YEL003W, strain gim4, active compounds read low 1 | locus YEL037C, strain rad23, active compounds read low 0.995 | locus YEL061C, strain CIN8 (second series), active compounds read low 0.994 | locus YER015W, strain faa2, active compounds read low 0.99 | locus YER016W, strain bim1, active compounds read low 1 | locus YER110C, active compounds read low 0.968 | locus YER111C, strain swi4, active compounds read low 1 | locus YER155C, strain BEM2 (second series), active compounds read low 1 | locus YER155C, strain BEM2, active compounds read low 1.01 | locus YER167W, strain BCK2, active compounds read low 0.973 | locus YFR010W, strain ubp6, active compounds read low 0.984 | locus YGL078C, strain dbp3, active compounds read low 0.992 | locus YGL086W, strain mad1, active compounds read low 0.988 | locus YGL167C, strain pmr1, active compounds read low 1.01 | locus YGL173C, strain kem1, active compounds read low 1.01 | locus YGL227W, strain vid30, active compounds read low 1.01 | locus YGL240W, strain doc1, active compounds read low 1.01 | locus YGL248W, strain PDE1, active compounds read low 0.961 | locus YGL253W, strain hxk2, active compounds read low 1 | locus YGR135W, strain pre9, active compounds read low 1.04 | locus YGR229C, strain SMI1, active compounds read low 0.95 | locus YGR252W, strain gcn5, active compounds read low 0.965 | locus YHR013C, strain ard1, active compounds read low 1.01 | locus YHR027C, strain rpn1, active compounds read low 0.986 | locus YHR030C, strain SLT2, active compounds read low 0.966 | locus YHR079C, strain IRE1 (second series), active compounds read low 0.99 | locus YHR079C, strain IRE1, active compounds read low 0.936 | locus YHR094C, strain hxt1, active compounds read low 0.978 | locus YHR129C, strain ARP1, active compounds read low 0.987 | locus YHR142W, strain chs7, active compounds read low 1.01 | locus YHR200W, strain rpn10, active compounds read low 0.976 | locus YIL066C, strain RNR3, active compounds read low 0.94 | locus YIL073C, strain SPO22, active compounds read low 0.928 | locus YIL125W, strain kgd1, active compounds read low 0.985 | locus YIR030C, strain dcg1, active compounds read low 0.992 | locus YJL092W, strain hpr5, active compounds read low 0.999 | locus YJL095W, strain BCK1 (second series), active compounds read low 1 | locus YJL095W, strain BCK1, active compounds read low 1.01 and 0.956 | locus YJL115W, strain asf1, active compounds read low 0.997 | locus YJL129C, strain trk1, active compounds read low 0.991 | locus YJL134W, strain LCB3, active compounds read low 0.98 | locus YJL154C, strain vps35, active compounds read low 0.992 | locus YJL164C, strain tpk1, active compounds read low 1 | locus YJL166W, strain qcr8, active compounds read low 1.01 | locus YJL168C, strain set2, active compounds read low 0.998 | locus YJL187C, strain SWE1 (second series), active compounds read low 1 | locus YJL187C, strain SWE1, active compounds read low 1.02 | locus YJR043C, strain POL32, active compounds read low 0.937
